Assay results published in the supplement of paper PMC9897528.
Unmarked numbers belong to inactive results.
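Also: conidia screened in RPMI 1640 medium under 5% CO2, growth read by spectrophotometer, medium with 0.5% DMSO serving as the untreated reference.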

Each compound was assayed on Scedosporium aurantiacum CBS 136046 (assay: growth inhibition relative to DMSO control (OD600); higher = more antifungal activity, active = 80 or more; extreme values may be limits of the assay). Details: 5 µM; 72 h; 37 °C.
`Nc1nc(O)c2ncn([C@@H]3O[C@H](CO)[C@@H](O)[C@H]3F)c2n1` gave a growth inhibition of 17.4%.
With `O=C(Nc1nnc(-c2ccc(Cl)cc2)o1)c1nc2ccccc2s1` the growth inhibition was 15.8%.
`C[C@@H](NC(=O)c1cccc(-c2cnc(-c3cc4ccccc4cn3)[nH]2)c1)c1ccc(F)cc1` was tested, and the growth inhibition was 18.9%.
`COc1ccc(SC(=O)N[C@H](CCC(=O)O)C(=O)O)cc1` gave a growth inhibition of 24.2%.
In the case of `COc1cc(NCc2ccc3nc(N)nc(N)c3c2C)cc(OC)c1OC`, the growth inhibition is reported as 0.273%.
`O=C(Cn1cnc2ccccc2c1=O)Nc1ccccc1` gave a growth inhibition of 1.51%.
`COc1c(NC(=O)[C@H]2CC[C@@H](COc3ccc([N+](=O)[O-])cc3)CC2)c(F)cc2c(=O)c(C(=O)O)cn(C3CC3)c12` gave a growth inhibition of 15.5%.
In the case of `Nc1ccc2oc(=O)ccc2c1I`, the growth inhibition is reported as 8.52%.
In the case of `Cc1cc(C)n(O)c(=O)c1`, the growth inhibition is reported as 0.961%.
For `Nc1nc(NC2Cc3ccc(F)cc3C2)nc(N2CCCCC2)n1` (centres undefined), the growth inhibition was 45.3%.
With `Clc1ccc(COC(Cn2ccnc2)c2ccc(Cl)cc2Cl)c(Cl)c1` (centres undefined) the growth inhibition was 80.6% (active).
`CC[C@@]1(O)C(=O)OCc2c1cc1n(c2=O)Cc2cc3c([N+](=O)[O-])cccc3nc2-1` was tested, and the growth inhibition was 22.2%.
Compound `O=C(O)c1ccc(-n2nc(-c3ccccc3O)nc2-c2ccccc2O)cc1` has a growth inhibition of 0.0499%.
`COC(=O)Nc1nc2c(C)cccc2[nH]1` was tested, and the growth inhibition was 0%.
`CC[C@H](NC(=O)[C@H](C)NC)C(=O)N1C[C@@H](O)C[C@H]1Cc1c(-c2[nH]c3cc(F)ccc3c2C[C@@H]2C[C@H](O)CN2C(=O)[C@H](CC)NC(=O)[C@H](C)NC)[nH]c2cc(F)ccc12` was tested, and the growth inhibition was 6.5%.
`NS(=O)(=O)c1ccc(NC(=O)NC(c2ccccc2)c2ccccc2)cc1` showed a growth inhibition of 25.6%.
Compound `Nc1nc(Nc2ccc3nc(-c4ccc(F)cc4)cc(N)c3c2)cc(-c2ccccc2)n1` has a growth inhibition of 17.1%.
Work on `COc1ccc(COc2cc3oc(=O)c4cc(C(C)O)ccc4c3cc2OC)cc1` (centres undefined) yielded a growth inhibition of 2.35%.
`CCCCc1ccc(-c2cc(C(=O)O)cc(-c3ccc(Cl)cc3)n2)cc1` gave a growth inhibition of 37.3%.
Compound `CC(C)(C)c1cccc(-c2nc3cc(C(=N)N)ccc3[nH]2)c1O` has a growth inhibition of 17.4%.
Compound `c1cnc(NCc2ccc(CNc3ncccn3)cc2)nc1` has a growth inhibition of 10.1%.
`Nc1nc2c(ncn2/C=C2/CC2(CO)CO)c(=O)[nH]1` gave a growth inhibition of 1.28%.
Work on `Nc1nc(=O)c(Br)c(-c2ccccc2)[nH]1` yielded a growth inhibition of 0.62%.
Work on `O=C(Nc1cccc(C2=NCCN2)c1)c1ccc(-c2ccc(C(=O)Nc3cccc(C4=NCCN4)c3)cc2)cc1` yielded a growth inhibition of 1.73%.
